This passage reports Potency results from PubChem BioAssay (NCATS).

Results filed as inconclusive are left out. The source made the active and inactive calls. The call rests on the fitted dose curve; in most records, active means well fitted curve in the direction sought with a large enough effect; inconclusive means small, poorly fitted or top-dose-only effect, or another doubt; inactive means no such curve, though single readings can be large; an effect the other way counts as inactive or inconclusive.

Assay [1] in a line: Quantitative High-Throughput drug screen in 47 multiple myeloma cell lines against the NCATS MIPE library collection: AMO1_DSMZ cell viability assay (AID 1918927; further: nearly all actives have a fitted effect of over 30% in size). Summed up: (§1)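 Steps: seed 500 cells per well; pin-transfer MIPE 4.0 library; incubate 48 h at 37C, 5% CO2, humidified; add CellTiter-Glo, 5 min room temperature; read luminescence.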
Assay [2] is described as follows: Quantitative High-Throughput drug screen in 47 multiple myeloma cell lines against the NCATS MIPE library collection: ARD_JJKsccE7 cell viability assay (AID 1918929). The method, boiled down: as §1
Assay [3] in a line: Quantitative High-Throughput drug screen in 47 multiple myeloma cell lines against the NCATS MIPE library collection: Karpas620_DSMZ cell viability assay (AID 1918959). Further: nearly all actives have a fitted effect of over 30% in size. The method, boiled down:
(§2)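 qHTS of the MIPE 4.0 collection: 500 myeloma cells/well, 48 h drug exposure at 37C in 5% CO2, then CellTiter-Glo for 5 min at room temperature before luminescence reading.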

Assay [4] is described as follows: Quantitative High-Throughput drug screen in 47 multiple myeloma cell lines against the NCATS MIPE library collection: KMM1_JCRB cell viability assay (AID 1918960). Further: nearly all actives have a fitted effect of over 30% in size. The method, boiled down:
(§3)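 Each line was plated at 500 cells/well and treated 48 h with library drugs. Viability came from CellTiter-Glo luminescence relative to DMSO and cell-free medium controls.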

Assay [5] in a line: Quantitative High-Throughput drug screen in 47 multiple myeloma cell lines against the NCATS MIPE library collection: KHM11_PLB cell viability assay (AID 1918962). Further: nearly all actives have a fitted effect of over 35% in size. The method, boiled down: as §2
The nature of assay [6]: Quantitative High-Throughput drug screen in 47 multiple myeloma cell lines against the NCATS MIPE library collection: JIM3_ECACC cell viability assay (AID 1918963; further: nearly all actives have a fitted effect of over 35% in size). Summed up: as §2
The nature of assay [7]: Quantitative High-Throughput drug screen in 47 multiple myeloma cell lines against the NCATS MIPE library collection: JIM1_ECACC cell viability assay (AID 1918964). The method, boiled down:
as §1

A short description of assay [8]: Quantitative High-Throughput drug screen in 47 multiple myeloma cell lines against the NCATS MIPE library collection: ARP1_JJKsccF8 cell viability assay (AID 1918928; further: nearly all actives have a fitted effect of over 40% in size). The method, boiled down:
as §3

A short description of assay [9]: Quantitative High-Throughput drug screen in 47 multiple myeloma cell lines against the NCATS MIPE library collection: Karpas417_ECACC cell viability assay (AID 1918961). Conditions: Karpas417 myeloma viability, CellTiter-Glo ATP luminescence, 48 h; viability (% of DMSO): at 45.8 µM (top of the series). Summed up: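 Luminescent ATP measurement with CellTiter-Glo gives viability, scaled between DMSO-only wells (100%) and media-only wells (0%). Cells, 500 per well, faced library compounds for 48 hours at 37C.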
Background: ATP-based viability assays read luminescence as a measure of living cells.
Potency means the concentration at half of the fitted maximal effect.

Consider `O=c1cc(N2CCOCC2)oc2c(-c3cccc4c3sc3ccccc34)cccc12`, for which the Potency in assay [1] is 5.26 µM (active); in assay [2], 11.8 µM (active); in assay [3], 16.6 µM (active); in assay [4], 5.9 µM (active); in assay [5], 5.9 µM (active); in assay [6], 3.32 µM (active). The Potency in assay [7] is 2.96 µM (active).

In the case of `CC=CCC=CCCC(=O)[C@H]1O[C@@H]1C(N)=O`, the Potency was 20.9 µM (active) in [1], 26.4 µM (active) in assay [2], 16.6 µM (active) in assay [3] and 11.8 µM (active) in [7].

With `O=c1cc(CN2CCOCC2)occ1OCCCCCSc1ccnc2cc(C(F)(F)F)ccc12`, the Potency in assay [8] was 20.9 µM (active); in assay [2], 20.9 µM (active); in [4], 13.2 µM (active); in assay [6], 4.69 µM (active); in assay [7] it was 18.7 µM (active).

Turning to `CC(=O)OC1C(C)OC(Oc2c(-c3ccc(O)cc3)oc3cc(O)cc(O)c3c2=O)C(O)C1OC(C)=O` (configuration not stated), the Potency result in assay [8], in assay [5] and in assay [6] was “inactive” in each case.

Consider `O=c1cc(-c2cccc3c2Sc2ccccc2S3)oc(N2CCOCC2)c1`, for which the Potency in assay [1] is 16.6 µM (active); in assay [3] it was 18.7 µM (active); in assay [6], 16.6 µM (active); in assay [7] it was 16.6 µM (active).

In the case of `Nc1ncnc2ccccc12`, the Potency result in assay [8], in [2], in [3], in [4] and in assay [7] was “inactive” each time.

For the compound `COc1ccc(C2CC(c3ccccc3)=NN2c2ccc(S(N)(=O)=O)cc2)cc1` (configuration not stated), the Potency in assay [1] was 11.8 µM (active); in [2], 23.5 µM (active); in assay [3] it was 16.6 µM (active); in assay [4], 18.7 µM (active); in [6], 18.7 µM (active); in assay [7], 14.8 µM (active). The Potency entry in assay [5] was “inactive”.

For the compound `CN(C)Cc1cccc(N=C(c2ccccc2)c2c(O)[nH]c3cc(C(=O)N(C)C)ccc23)c1`, the Potency result in [8] is “inactive”. Besides, the Potency in assay [5] was 5.9 µM (active); in assay [6] it was 1.87 µM (active).

Turning to `O=C(NCc1ccncc1)C12C[C@H]3C[C@@H](C1)CC(c1ccc(Cl)cc1)(C3)C2`, the Potency in assay [1] is 9.35 µM (active); in assay [2] it was 18.7 µM (active); in [3], 9.35 µM (active); in assay [4], 23.5 µM (active); in [6] it was 23.5 µM (active); in [7] it was 13.2 µM (active). Also, the Potency result in assay [5] was “inactive”.

Consider `CCCCCNC(=O)N1CCC(CN(Cc2ccc(Cl)cc2)Cc2ccc([N+](=O)[O-])s2)C1` (configuration not stated), for which the figures for the Potency in [1], in assay [2] and in assay [3] were 18.7 µM (active), 20.9 µM (active) and 18.7 µM (active), respectively.

On to `COC(=O)C1=CO[C@@H](O)[C@@H]2C(CO)=CC[C@@H]12`, for which the Potency in [1] is 18.7 µM (active); in [3] it was 23.5 µM (active); in [6], 23.5 µM (active).

Regarding `CCS(=O)(=O)N1CC(CC#N)(n2cc(-c3ncnc4[nH]ccc34)cn2)C1`, the Potency in [1] is 3.72 µM (active); in [9], 0.105 µM (active); in [5] it was 11.8 µM (active); in assay [6], 16.6 µM (active). The Potency result in assay [2] and in assay [4] was “inactive” each time.

Consider `O=c1c(-c2ccc(O)cc2)coc2cc(OC3O[C@H](CO)[C@H](O)[C@H](O)[C@H]3O)cc(O)c12` (some centres not stated), for which the Potency entry in assay [1] and in assay [7] was “inactive” in each case. The Potency in assay [8] was 18.7 µM (active).

For the compound `CS(=O)(=O)N(Cc1ccco1)CC(O)Cn1c2ccccc2c2ccccc21` (configuration not stated), the Potency entry in assay [8], in assay [3] and in assay [7] was “inactive” in each case.

For the compound `c1cc(-c2sc(-c3ccncc3)c(-c3ccncc3)c2-c2ccncc2)ccn1`, the Potency entry in assay [8] and in assay [3] was “inactive” in each case.

Regarding `NC(=O)c1cccc(-c2cc(Nc3ccc(OC(F)(F)F)cc3)ncn2)c1`, the Potency in assay [1] is 18.7 µM (active); in assay [2] it was 14.8 µM (active); in assay [3] it was 26.4 µM (active); in assay [4], 14.8 µM (active); in [5], 14.8 µM (active); in assay [6] it was 18.7 µM (active).

Consider `Cc1ccccc1C(C(=O)NC1CCCCC1)N(C(=O)Cn1ccnc1C)c1cccc(F)c1` (configuration not stated), for which the Potency entry in assay [8], in assay [3] and in assay [4] was “inactive” each time.

For `CC=C(C)C(=O)O[C@H]1C(C)=C[C@]23C(=O)[C@@H](C=C(CO)[C@@H](O)[C@]12O)[C@H]1[C@@H](C[C@H]3C)C1(C)C`, the Potency in [1] was 18.7 µM (active); in assay [2], 11.8 µM (active); in assay [4], 11.8 µM (active); in [9], 0.209 µM (active); in [5], 3.72 µM (active).

In the case of `Clc1ccc(COC(Cn2ccnc2)c2ccc(Cl)cc2Cl)cc1` (configuration not stated), the figures for the Potency in assay [1], in assay [2] and in [4] were 23.5 µM (active), 26.4 µM (active) and 20.9 µM (active), respectively.

Take `O=C(O)c1cc(O)c2c(c1)C(=O)c1cccc(O)c1C2=O`: the Potency in assay [8] was 34 µM (active). Besides, the Potency entry in assay [2] was “inactive”.

With `C[C@]12CC[C@@H]3c4ccc(O)cc4C[C@@H](CCCCCCCCCS(=O)CCCC(F)(F)C(F)(F)F)[C@H]3[C@H]1CC[C@H]2O` (some centres not stated), the Potency entry in assay [1], in assay [2], in assay [3], in [4], in assay [5] and in assay [6] was “inactive” each time. Moreover, in assay [7], the Potency entry was “inactive”.

On to `COCCOC(=O)C1=C(C)NC2=C(C(=O)CC(c3ccccc3OC)C2)C1c1cccc(O)c1` (configuration not stated), for which the Potency in assay [8] was 10.5 µM (active); in assay [2], 1.66 µM (active); in assay [5], 11.8 µM (active); in [6], 20.9 µM (active); in assay [7], 9.35 µM (active).

Take `COc1cc(Nc2ncc(F)c(Nc3ccc4c(n3)NC(=O)C(C)(C)O4)n2)cc(OC)c1OC`: the Potency entry in assay [1] and in assay [3] was “inactive” each time. The figures for the Potency in assay [8] and in assay [6] were 5.9 µM (active) and 0.935 µM (active), respectively.

As for `OC[C@H]1O[C@@H](n2cnc3c2NC=NC[C@@H]3O)C[C@H]1O`, the Potency entry in assay [1], in assay [2], in assay [4], in assay [9], in [5] and in assay [7] was “inactive” in each case. For the same compound, in assay [3], the Potency is 14.8 µM (active).

On to `CN1CCN(CCOc2cc(OC3CCOCC3)c3c(Nc4c(Cl)ccc5c4OCO5)ncnc3c2)CC1`, for which the Potency in assay [1] is 18.7 µM (active); in assay [2], 18.7 µM (active); in assay [3] it was 18.7 µM (active); in assay [4], 14.8 µM (active); in [5] it was 18.7 µM (active); in assay [6], 23.5 µM (active). Also, the Potency in assay [7] was 20.9 µM (active).

For `CC[C@H]1OC(=O)[C@H](C)C(=O)[C@H](C)[C@@H](O[C@H]2O[C@H](C)C[C@H](N(C)C)[C@@H]2O)[C@](C)(OC)C[C@@H](C)C(=O)[C@H](C)[C@H]2N(CCCCn3cnc(-c4cccnc4)c3)C(=O)O[C@]12C`, the Potency entry in [1], in [2], in assay [3], in assay [5], in assay [6] and in assay [7] was “inactive” in each case. Moreover, in [4], the Potency is 3.72 µM (active).

For the compound `CCN(CC)CCOc1ccc(C(=C(Cl)c2ccccc2)c2ccccc2)cc1`, the Potency entry in assay [8] was “inactive”.
